The panel holds about 79,000 compounds, 15% with a hit somewhere; the sample as a whole holds those more often. Values without a mark were called inactive. Activity calls are given as the source filed them. No stated cut-off is given here; in the data, active means growth inhibition above about 70%; inactive means the rest.

Growth inhibition data for 9 compounds are collected here from PubChem BioAssay (NCI).

Experiment [1] in a line: NCI Yeast Anticancer Drug Screen. Data for the rad50 strain (AID 155).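 Further: 0% = growth of vehicle-only cultures of the same strain.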 Particulars: S. cerevisiae rad50 strain growth inhibition, hits give high values. The method, boiled down:
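Inhibition values express reduced yeast growth in compound-treated cultures relative to vehicle-treated controls.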

Experiment [2] can be described thus: NCI Yeast Anticancer Drug Screen. Data for the mec2-1 strain (AID 157). The note with it: S. cerevisiae mec2-1 strain, hits give high values. The method, boiled down: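 Growth inhibition is read against vehicle-treated controls after compound exposure of the mec2-1 yeast strain, which is defective in DNA damage repair or cell cycle control.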
A short description of experiment [3]: NCI Yeast Anticancer Drug Screen. Data for the sgs1 mgt1 strain (AID 161).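 Further: 0% = growth of cultures given vehicle only.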 The note with it: S. cerevisiae sgs1 mgt1 strain, hits give high values. The method, boiled down: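 Compounds are added to genetically altered yeast, and growth is compared with cultures given vehicle alone to give percent inhibition.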
Experiment [4] is described as follows: NCI Yeast Anticancer Drug Screen. Data for the cln2 rad14 strain (AID 165).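 Further: 0% = growth equal to vehicle treated cultures.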 Particulars: S. cerevisiae cln2 rad14 strain, hits give high values. In outline: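 Growth inhibition, relative to vehicle-treated controls, is the read-out. The test organism is a yeast strain with defined genetic alterations, cln2 rad14.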
Experiment [5] is described as follows: NCI Yeast Anticancer Drug Screen. Data for the bub3 strain (AID 167). Particulars: S. cerevisiae bub3 mutant strain, hits give high values. The method, boiled down: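 Steps: expose the mutant yeast strain to compound; grow alongside vehicle-treated cultures; measure growth; express inhibition against the vehicle cultures.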
Experiment [6] is described as follows: NCI Yeast Anticancer Drug Screen. Data for the mlh1 rad18 strain (AID 175). Particulars: S. cerevisiae mlh1 rad18 strain growth inhibition, hits give high values. The method, boiled down:
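Cells of a genetically altered yeast strain, deficient in DNA damage repair, were treated with compound. Their growth was then compared with that of vehicle-treated cultures to give inhibition.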

The mark [7] stands for this setting: at 5.0 µM (retest, dose inferred, filed as 0.5).
Setting [8] is: at 50.0 µM (retest, dose inferred, filed as 5.0).

Turning to `O=c1cc(-c2ccccc2)oc2ccc(-c3ccc4oc(-c5ccccc5)cc(=O)c4c3)cc12`, the growth inhibition in experiment [1] (setting [7]) was 8%; in experiment [1] (setting [8]) it was 40%; in experiment [1] (at 50.0 µM), 37.3%; in experiment [2] (setting [7]) it was 7%; in experiment [2] (setting [8]), 16%; in experiment [2] (at 50.0 µM), 40.6%. The growth inhibition in experiment [3] (setting [7]) was -10%; in experiment [3] (setting [8]) it was 82% (active); in experiment [3] (at 50.0 µM) it was 31.7%; in experiment [4] (setting [7]), -1%; in experiment [4] (setting [8]), 39%; in experiment [4] (at 50.0 µM), 28.4%. Besides, the growth inhibition in experiment [5] (setting [7]) is 5%; in experiment [5] (setting [8]), 89% (active); in experiment [5] (at 50.0 µM) it was 59%; in experiment [6] (setting [7]), 13%; in experiment [6] (setting [8]), 25%; in experiment [6] (at 50.0 µM), 87.8% (active).

As for `CCOC(=O)N1C2C=CC(=O)C(C=C2)N1C(=O)OCC` (configuration not stated), the growth inhibition in experiment [1] (setting [7]) is -1%; in experiment [1] (setting [8]), 43%; in experiment [1] (at 50.0 µM), 72.8% (active); in experiment [2] (setting [7]), -9%; in experiment [2] (setting [8]), 61%; in experiment [2] (at 50.0 µM), 85.5% (active). Further, the growth inhibition was 1% in experiment [3] (setting [7]); 73% (active) in experiment [3] (setting [8]); 85.1% (active) in experiment [3] (at 50.0 µM); 7% in experiment [4] (setting [7]); 30% in experiment [4] (setting [8]); 67.8% in experiment [4] (at 50.0 µM). Besides, the growth inhibition is 1% in experiment [5] (setting [7]); 61% in experiment [5] (setting [8]); 86.7% (active) in experiment [5] (at 50.0 µM); 18% in experiment [6] (setting [7]); 85% (active) in experiment [6] (setting [8]); 94.3% (active) in experiment [6] (at 50.0 µM).

Consider `C=CCN1CCC(OC(=O)C(O)(C#CC)C2CCCC2)CC1` (configuration not stated), for which the growth inhibition in experiment [1] (setting [7]) was 40%; in experiment [1] (setting [8]), 72% (active); in experiment [1] (at 50.0 µM), 68.9%; in experiment [2] (setting [7]), 31%; in experiment [2] (setting [8]), 62%; in experiment [2] (at 50.0 µM), 50.9%. Besides, the growth inhibition in experiment [3] (setting [7]) is 40%; in experiment [3] (setting [8]), 71% (active); in experiment [3] (at 50.0 µM), 71.9% (active); in experiment [4] (setting [7]), 35%; in experiment [4] (setting [8]), 76% (active); in experiment [4] (at 50.0 µM) it was 58.6%. The growth inhibition was 21% in experiment [5] (setting [7]); 78% (active) in experiment [5] (setting [8]); 61.8% in experiment [5] (at 50.0 µM); 17% in experiment [6] (setting [7]); 66% in experiment [6] (setting [8]); 64% in experiment [6] (at 50.0 µM).

With `CC1=C[P+](c2ccccc2)(c2ccccc2)C=C(c2ccccc2)O1`, the growth inhibition in experiment [1] (setting [7]) is 51%; in experiment [1] (setting [8]), 94% (active); in experiment [1] (at 50.0 µM), 84.5% (active); in experiment [2] (setting [7]) it was 24%; in experiment [2] (setting [8]), 98% (active); in experiment [2] (at 50.0 µM), 88.1% (active). Further, the growth inhibition was 25% in experiment [3] (setting [7]); 94% (active) in experiment [3] (setting [8]); 87.4% (active) in experiment [3] (at 50.0 µM); 42% in experiment [4] (setting [7]); 89% (active) in experiment [4] (setting [8]); 84.8% (active) in experiment [4] (at 50.0 µM). Besides, the growth inhibition in experiment [5] (setting [7]) is 64%; in experiment [5] (setting [8]), 97% (active); in experiment [5] (at 50.0 µM), 90.4% (active); in experiment [6] (setting [7]), 34%; in experiment [6] (setting [8]), 93% (active); in experiment [6] (at 50.0 µM), 89% (active).

In the case of `Fc1ccc(CSC(=S)Nc2ccc(Br)cc2)cc1`, the growth inhibition was 9% in experiment [1] (setting [7]); 99% (active) in experiment [1] (setting [8]); 91.2% (active) in experiment [1] (at 50.0 µM); 8% in experiment [2] (setting [7]); 99% (active) in experiment [2] (setting [8]); 90% (active) in experiment [2] (at 50.0 µM). In addition, the growth inhibition in experiment [3] (setting [7]) is 11%; in experiment [3] (setting [8]), 99% (active); in experiment [3] (at 50.0 µM) it was 94.8% (active); in experiment [4] (setting [7]), -9%; in experiment [4] (setting [8]) it was 99% (active); in experiment [4] (at 50.0 µM), 56.2%. Moreover, the growth inhibition in experiment [5] (setting [7]) is -6%; in experiment [5] (setting [8]) it was 99% (active); in experiment [5] (at 50.0 µM), 71.1% (active); in experiment [6] (setting [7]), 21%; in experiment [6] (setting [8]), 99% (active); in experiment [6] (at 50.0 µM), 95.5% (active).

In the case of `OC1(c2ccccc2)CCN(c2c3ccccc3nc3ccccc23)CC1`, the growth inhibition in experiment [1] (setting [7]) is 0%; in experiment [1] (setting [8]), 63%; in experiment [1] (at 50.0 µM) it was 98.9% (active); in experiment [2] (setting [7]) it was 3%; in experiment [2] (setting [8]) it was 75% (active); in experiment [2] (at 50.0 µM) it was 99.5% (active). Also, the growth inhibition in experiment [3] (setting [7]) is 6%; in experiment [3] (setting [8]), 75% (active); in experiment [3] (at 50.0 µM) it was 97.6% (active); in experiment [4] (setting [7]), 5%; in experiment [4] (setting [8]), 30%; in experiment [4] (at 50.0 µM), 99% (active). For the same compound, the growth inhibition in experiment [5] (setting [7]) is 0%; in experiment [5] (setting [8]), 58%; in experiment [5] (at 50.0 µM), 99.3% (active); in experiment [6] (setting [7]) it was -2%; in experiment [6] (setting [8]), 68%; in experiment [6] (at 50.0 µM) it was 99.4% (active).

Turning to `COC(=O)c1ccc(NCc2c(O)ccc(O)c2Br)cc1Cl`, the growth inhibition in experiment [1] (setting [7]) is 21%; in experiment [1] (setting [8]) it was 99% (active); in experiment [1] (at 50.0 µM), 89.5% (active); in experiment [2] (setting [7]) it was 14%; in experiment [2] (setting [8]), 99% (active); in experiment [2] (at 50.0 µM), 92.2% (active). Also, the growth inhibition in experiment [3] (setting [7]) was 21%; in experiment [3] (setting [8]) it was 99% (active); in experiment [3] (at 50.0 µM) it was 89.1% (active); in experiment [4] (setting [7]) it was 25%; in experiment [4] (setting [8]), 99% (active); in experiment [4] (at 50.0 µM), 90.2% (active). For the same compound, the growth inhibition was 22% in experiment [5] (setting [7]); 99% (active) in experiment [5] (setting [8]); 91.8% (active) in experiment [5] (at 50.0 µM); 25% in experiment [6] (setting [7]); 98% (active) in experiment [6] (setting [8]); 91.7% (active) in experiment [6] (at 50.0 µM).

Turning to `N#CC1(C#N)C(C#N)(C#N)C12CCCC2`, the growth inhibition in experiment [1] (setting [7]) is 5%; in experiment [1] (setting [8]) it was 50%; in experiment [1] (at 50.0 µM), 38.9%; in experiment [2] (setting [7]), 4%; in experiment [2] (setting [8]) it was 54%; in experiment [2] (at 50.0 µM), 21.4%. Also, the growth inhibition is 4% in experiment [3] (setting [7]); 66% in experiment [3] (setting [8]); 74% (active) in experiment [3] (at 50.0 µM); 1% in experiment [4] (setting [7]); 30% in experiment [4] (setting [8]); 16.9% in experiment [4] (at 50.0 µM). The growth inhibition in experiment [5] (setting [7]) is 4%; in experiment [5] (setting [8]) it was 81% (active); in experiment [5] (at 50.0 µM) it was 12.4%; in experiment [6] (setting [7]), 5%; in experiment [6] (setting [8]) it was 91% (active); in experiment [6] (at 50.0 µM), 67.3%.

For the compound `Oc1ccc(C(O)(c2ccccc2)c2ccccc2)c2ccccc12`, the growth inhibition in experiment [1] (setting [7]) is 45%; in experiment [1] (setting [8]) it was 94% (active); in experiment [1] (at 50.0 µM) it was 98.2% (active); in experiment [2] (setting [7]), 12%; in experiment [2] (setting [8]), 98% (active); in experiment [2] (at 50.0 µM) it was 97.9% (active). Also, the growth inhibition in experiment [3] (setting [7]) was 59%; in experiment [3] (setting [8]), 93% (active); in experiment [3] (at 50.0 µM), 98.5% (active); in experiment [4] (setting [7]), 28%; in experiment [4] (setting [8]), 67%; in experiment [4] (at 50.0 µM), 97.2% (active). Also, the growth inhibition in experiment [5] (setting [7]) was 7%; in experiment [5] (setting [8]), 43%; in experiment [5] (at 50.0 µM), 98% (active); in experiment [6] (setting [7]), 20%; in experiment [6] (setting [8]), 96% (active); in experiment [6] (at 50.0 µM), 97.5% (active).
